# Screens deposited in PubChem BioAssay by National Center for Advancing Translational Sciences (NCATS).
# Pf Dd2 inh – inhibitors of Plasmodium falciparum Dd2 growth. Potency, µM (series often up to 28.9 µM), hits mostly inhibitors. P. falciparum Dd2 growth, SYBR Green, 72 h. actives 4.3% (n = 120,000). AID 1347417; active means well fitted inhibition curve with a large enough effect; further: nearly all actives have a fitted effect of over 65% in size
#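 Readout: SYBR Green fluorescence, 485 nm excitation, 535 nm emission, after ~16 h lysis at 37C. Before that, Dd2-infected red cells (2.5% hematocrit) grew 72 h with compound, 29 uM top final concentration.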
# A number is an active result; i = inactive. Only a selection was taken, and hits are over-represented in it overall.
SMILES,Pf Dd2 inh
Cc1ccc(C(C)CCN2CCC(N3CCC(C(=O)NC4CC4)CC3)CC2)o1 (stereo not drawn),i
O=C1CC(c2ccccc2)N(C(=O)C2CC2)CCCN(S(=O)(=O)c2cccnc2)CCN1 (stereo not drawn),i
O=C1[C@@H]2C[C@@H](CN2Cc2ccc(C(F)(F)F)cc2)Oc2ccccc2N1Cc1cccnc1,i
Cc1ccc(C2Cn3nnc(-c4noc(-c5ccccc5F)n4)c3CO2)cc1 (stereo not drawn),i
CCn1ncc(N2CCC(NC(=O)CC3CCCCC3)CC2)cc1=O,i
Cc1ccc(S(=O)(=O)N2CCC(Oc3ncccc3C(=O)N(C)C)C2)cc1F (stereo not drawn),i
COC(=O)[C@@H]1Cc2c([nH]c3ccccc23)[C@H]2C[C@@H](NC(C)C)C[C@@H](c3ccc(C)cc3)N21,i
Cc1ccc2nc(N(Cc3cccnc3)C(=O)c3ccco3)sc2c1,10µM
CC[C@H]1CN(C(=O)Nc2cccc(C(F)(F)F)c2)CC[C@H]1CC(=O)NCc1ccccc1,i
CCN(CC)Cc1nc(C2(O)CCN(CCC(C)C)CC2)cs1,16µM
O=C1CC(c2ccccc2)N(Cc2ccc(C(F)(F)F)cc2)CCCCCN1 (stereo not drawn),i
CCc1nc2c(c(-c3ccc(O)cc3)n1)CN(Cc1ccc(F)cc1)CC2,i
O=C(CC(c1ccc(Cl)cc1)c1c[nH]c2ccc([N+](=O)[O-])cc12)N1CCOCC1 (stereo not drawn),i
CN(Cc1ccccc1)C(=O)C1(c2ccc(NC(=O)C3CC3)cc2)CCCCC1,4.5µM
Cc1cnc(CC2CCN(S(=O)(=O)c3cn(C)cn3)C2)n1Cc1ccccc1 (stereo not drawn),i
COc1ccc(-c2nc(CN3CCN(CCO)CC3)c(C)o2)c2ccccc12,11µM
CC(C)c1noc(C2CCCNCCC(=O)NCC2)n1 (stereo not drawn),i
Cc1cc(C)c(NC(=O)Cn2c(=O)n(Cc3ccccc3)c(=O)c3c(C)c(C(=O)N(C)C)sc32)c(C)c1,i
COC[C@@H]1CN(C(=O)Cc2cccc(OC)c2)C[C@H]1c1ccncc1,i
Cc1ccc(CN2CCc3nc(N4CCN(c5ccccc5F)CC4)ncc3C2)cc1C,i
CN1CCN(c2cc(-c3cncc(N)c3)nc(N)n2)CC1,i
O=C(C1CCCC1)N1CCc2nc(-c3ccccc3)nc(-c3ccc(Cl)cc3)c2C1,3.98µM
CCn1ccc(C(=O)N2CCC(C(=O)N3CCCCCCNC(=O)CC3)CC2)n1,i
COc1cc2c(cc1OC)C(CNC(=O)c1ccccc1C)N(C(=O)Nc1cccc(C)c1)CC2 (stereo not drawn),i
CC1CCN(S(=O)(=O)c2ccc3nc(-c4cccnc4)cc(C(=O)NCCCOC(C)C)c3c2)CC1,i
SMILES,Pf Dd2 inh
COC[C@H]1C[C@@H](NC2CCN(C)CC2)[C@H](O)[C@@H]1O,i
O=C(c1cn2cc(-c3ccccc3Cl)n(CC3CC3)c(=O)c2n1)N1CC[C@@H](O)C1,i
CCC(=O)N(C1CCOCC1)C1CCN(Cc2ccc(C)cc2C)CC1,i
CN1[C@@H](CCC(=O)N2CCc3ccccc32)CNC(=O)[C@@H]2[C@H]1CCN2Cc1ccc(O)cc1,i
CN(C)c1ccc(CN2CCc3nc(C4CC4)nc(-c4ccc(O)cc4)c3CC2)cc1,i
Cc1cccc(C)c1NC(=O)c1cccc(CN2CCCC2C)c1 (stereo not drawn),10µM
CCOC(=O)C1=C(C)N=C2SC=C(CC(=O)Nc3ccc(OC)cc3)N2C1c1cccc(OC)c1 (stereo not drawn),i
COC1CCN(S(=O)(=O)N2C[C@H](c3ccc(C)o3)[C@@H](N)C2)CC1,11.2µM
CN1C(=O)C2(CCN(Cc3ccc(C(F)(F)F)cc3)C2)c2ccccc21 (stereo not drawn),i
O=C(CCC1CCCN(Cc2cc3c(cc2Cl)OCO3)C1)Nc1ccccc1F (stereo not drawn),i
COc1ccc(-c2cc(N3CCC(NC(=O)c4ccc(F)cc4Cl)CC3)n[nH]2)cc1,i
CCOc1ccc(S(=O)(=O)N2CCCN(C)c3ccccc32)cc1,i
COc1cc(C(=O)N2[C@@H]3CC[C@H]2CC(NC(=O)c2ccncc2)C3)cc(OC)c1OC (stereo partly drawn),i
CCOc1ccccc1NC(=O)N(C)CC1CCOCC1,i
COc1ccccc1-c1cnc(Nc2ccc(CN3CCN(C)CC3)cc2)c2c1CCO2,7.08µM
O=C(NCCC1=CCCCC1)c1cc2c(s1)CN(C1CCCC1)C2,i
Cc1ccc2c(c1)N(CC(=O)N1C[C@@H](C)[C@](O)(C3CCC3)C1)C(=O)CO2,i
CCOc1ccccc1C1C(C(=O)Nc2ccccc2)=C(C)Nc2nc(-c3ccccc3)nn21 (stereo not drawn),i
CC1(c2ccccc2)N(Cc2cccnc2)C(=O)OC12CCN(C(=O)Cc1ccccc1)CC2 (stereo not drawn),i
CCc1[nH]nc(C(=O)N(Cc2cccnc2)CC2CCN(C3CCCC3)CC2)c1C,i
O=C1C[C@@H]2CCN(C(=O)NC3CCCCC3)C[C@@H]2CCN1Cc1ccc2c(c1)OCO2,i
CC(C)c1cc(C(=O)N2C[C@@H](C)[C@](O)(C3CC3)C2)nc2ncnn12,i
COc1ccc(F)c(CN2CCCC(O)(CN3CCC(C(C)C)CC3)C2=O)c1 (stereo not drawn),i
CS(=O)(=O)N1CCC(Oc2ccc(C(=O)NCCc3cnccn3)cc2Cl)CC1,i
COCC(=O)NCC1(COc2cccnc2)C[C@@H](O)[C@@H](O)C1 (stereo partly drawn),i
SMILES,Pf Dd2 inh
Cc1cccc(Cn2c(SCc3ccc(C(=O)NCc4ccccc4F)cc3)nc3ccncc32)c1,11µM
Cc1cc(C)n2nc(C(=O)N[C@H](c3ccccn3)C3CC(O)C3)nc2n1 (stereo partly drawn),i
CN(C)C(=O)N1CCC2(C1)C(=O)N(CCc1ccccc1)c1ccccc12 (stereo not drawn),i
COCCN1C(=O)[C@@H]2C[C@@H](CN2C(=O)c2ccccc2)Oc2ccccc21,i
Cc1nc(-c2cccc(Cl)c2)n(CC(=O)Nc2cccc(C(C)C)c2)c(=O)c1CCO,5µM
CCOc1ccc(Nc2nc(Nc3ccc(OCC)cc3)nc(N3CCOCC3)n2)cc1,i
COCCNC(=O)[C@@H]1C[C@H](Oc2cccnc2)CN1C(=O)c1ccc(C)s1,i
COc1ccc(-c2noc([C@@H]3C[C@@H](O)CN3Cc3ccc(F)cc3)n2)cc1,i
O=C(COc1ccccc1)N1CCC2(CC1)CC(N(C(=O)c1ccccc1)C1CC1)CCO2 (stereo not drawn),i
COc1cccc(NC(=O)c2sc3nc(C)c(C(=O)Nc4ccc(C)cc4C)c(-c4sccc4C)c3c2N)c1,2.2µM
Cc1ccc(-n2nc(C)c([C@H]3C=C[C@@H](OC(=O)Nc4cccc(F)c4)C3)c2C)cc1Cl,11µM
CC(=O)Nc1ccc(CN2CCc3nc(C(C)C)nc(-c4ccc(Cl)cc4)c3CC2)cc1,1.12µM
O=C(NCCOc1ccccc1)c1nc2c(o1)CCN(Cc1cccc(F)c1)CC2,i
CCOC(=O)Cn1c(=O)n(CC2CCCO2)c2nc(-c3ccccc3)nc(C(N)=O)c21 (stereo not drawn),i
Cc1nc2c(c(-c3ccc(O)cc3)n1)CN(Cc1ccc(OC(F)(F)F)cc1)CC2,i
CC1CCC2(CC1)OCC(C(=O)NCC1CCCO1)N2C(=O)c1ccc(Cl)c(Cl)c1 (stereo not drawn),i
CC(C)NC(=O)N1CC2ON=C(C(=O)N3CCCC3)C2C1 (stereo not drawn),i
CCc1ccc(-n2nc(C)c3c(C(=O)N4CCN(c5ccccc5)CC4)cc(C)nc32)cc1,i
Cc1nc2c(c(-c3ccc(O)cc3)n1)CN(Cc1ccsc1)CC2,i
COc1ccc(NC(=O)c2oc3c(c2C)-c2nn(Cc4c(F)cccc4Cl)cc2CC3)c(OC)c1,i
CCOC(=O)C[C@@H]1C[C@@H](C(C)C)[C@H](CNS(=O)(=O)c2ccc(OC)cc2)C=C1C,i
CCC(=O)N1CCc2c(C(=O)NCc3cc(OC)ccc3OC)cccc21,i
CN1CCC(Oc2nccnc2N2CCc3ccccc3C2)C1 (stereo not drawn),8.9µM
